Measurements as given in PubChem BioAssay (NCI).
The panel holds about 83,000 compounds, 20% with a hit somewhere; the sample as a whole holds those more often.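 The endpoint reported here, percent growth, reads 100 for growth as untreated, 0 for no net growth and -100 for all cells dead.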 Unmarked numbers belong to inactive results. The source made the active and inactive calls. How the source made its calls: active means growth percent below 10; inactive means the rest.

Experiments:
Assay in all cases: NCI-60 one-dose screen, 48 h (100 = growth as untreated, 0 = no growth, -100 = all killed)
Details in all cases: 10 µM unless noted
SK-MEL-2 melanoma = system: SK-MEL-2 melanoma
EKVX NSCLC = system: EKVX NSCLC
SN12C renal = system: SN12C renal
UO-31 renal = system: UO-31 renal
TK-10 renal = system: TK-10 renal
ACHN renal = system: ACHN renal
CAKI-1 renal = system: CAKI-1 renal
A498 renal = system: A498 renal
CCRF-CEM leukemia = system: CCRF-CEM leukemia
MOLT-4 leukemia = system: MOLT-4 leukemia
SR leukemia = system: SR leukemia
RPMI-8226 leukemia = system: RPMI-8226 leukemia
OVCAR-8 ovarian = system: OVCAR-8 ovarian
OVCAR-5 ovarian = system: OVCAR-5 ovarian
OVCAR-4 ovarian = system: OVCAR-4 ovarian
SK-OV-3 ovarian = system: SK-OV-3 ovarian
IGROV1 ovarian = system: IGROV1 ovarian
OVCAR-3 ovarian = system: OVCAR-3 ovarian
HS 578T breast = system: HS 578T breast
NCI/ADR-RES ovarian = system: NCI/ADR-RES ovarian

Structure (SMILES) | growth (SK-MEL-2 melanoma) | growth (EKVX NSCLC) | growth (SN12C renal) | growth (UO-31 renal) | growth (TK-10 renal) | growth (ACHN renal) | growth (CAKI-1 renal) | growth (A498 renal) | growth (CCRF-CEM leukemia) | growth (MOLT-4 leukemia) | growth (SR leukemia) | growth (RPMI-8226 leukemia) | growth (OVCAR-8 ovarian) | growth (OVCAR-5 ovarian) | growth (OVCAR-4 ovarian) | growth (SK-OV-3 ovarian) | growth (IGROV1 ovarian) | growth (OVCAR-3 ovarian) | growth (HS 578T breast) | growth (NCI/ADR-RES ovarian)
CN(C)CCCNC(=O)c1cc(NC(=O)c2cc(NC(=O)c3ccc(C#Cc4ccccc4)cc3)cn2C)cn1C | -88.8% (active) | 27% | -18.5% (active) | 36.1% | 42.9% | 19.2% | 18.6% | 83.5% | -24.3% (active) | -29.5% (active) | -46.3% (active) | -49% (active) | -0.647% (active) | 36.8% | 43.6% | 46.5% | 34.3% | -2.81% (active) | 31.7% | 56.6%
CCCCn1c(O)c(N=Nc2nc(-c3cc4ccccc4oc3=O)cs2)c2cc(Br)ccc21 | 116% | 97.1% | 101% | 85% | 115% | 106% | 102% | 103% | 104% | 107% | 103% | 108% | 113% | 96.2% | 111% | 124% | 114% | 99.1% | 108% | 102%
O=S(=O)(Nc1cccc(-n2cnc3cc(-c4ccc(O)cc4)ccc32)c1)C1CC1 | 51.7% | 46.4% | 34.8% | 21% | 65% | 21.3% | 18.9% | 30.6% | 23.6% | 13.7% | 13.2% | 23.9% | 19.8% | 47.1% | 48.3% | 35.6% | 35.3% | 2.82% (active) | -20.1% (active) | 25.1%
CN(C)c1nc(NCCNS(=O)(=O)c2ccc(C3=Nc4c(N)nc(N)nc4NC(c4ccccc4)C3)cc2)nc(Nc2ccc(F)cc2)n1 (stereo not given) | 68.6% | 51.4% | 37.8% | 69% | 65% | 76.3% | 61.2% | 57.3% | 22.2% | 2.62% (active) | 1.17% (active) | 4.93% (active) | 42.3% | 75.3% | 38.9% | 80.7% | 32.1% | 45.2% | 46.3% | 92.9%
Cc1cc2nc3c4ccccc4n(CCCN(C)C)c3nc2cc1C | -90.1% (active) | -41.8% (active) | -27.6% (active) | 2.63% (active) | 8.05% (active) | 4.95% (active) | 3.24% (active) | -39.6% (active) | 0.177% (active) | 2.75% (active) | 3.07% (active) | -26.1% (active) | 6.13% (active) | 9.07% (active) | -23.4% (active) | 8.14% (active) | -10.5% (active) | -14.2% (active) | -10.7% (active) | 1.96% (active)
Nc1nnc(-c2c[nH]c3ccc(Br)cc23)c(-c2c[nH]c3ncc(Br)cc23)n1 | -33.2% (active) | 46.6% | 46.5% | 42.1% | 33.1% | 29.6% | 21% | 17.6% | 13.4% | 2.51% (active) | 23.6% | 19.6% | 34.3% | 59% | 33.6% | 37.6% | 22% | 62.4% | 48.8% | 78.6%
CN(C)CCOc1ccc(C(=O)C2[C@H](c3ccc(Cl)cc3)[C@@H](c3ccccc3)NC23C(=O)Nc2ccc(Br)cc23)cc1 (stereo not given in full) | 54.1% | 12.3% | 7.21% (active) | 32.8% | 90.2% | -27.9% (active) | 18.5% | 96% | 43.9% | -52.3% (active) | -36.4% (active) | -30.8% (active) | -61.8% (active) | 36.4% | 33.9% | 96% | 29.1% | -4.55% (active) | 58.7% | 23%
COc1cc(C2CC(c3cc(OC)c(OC)c(OC)c3)=Nc3c(N)nc(N)nc3N2)ccc1Oc1nc(NCCO)nc(N2CCOCC2)n1 (stereo not given) | 105% | 84.3% | 93% | 84.1% | 120% | 101% | 80.8% | 105% | 102% | 96.7% | 93.1% | 95.5% | 99.9% | 106% | 107% | 104% | 104% | 107% | 95% | 97.6%
COc1ccc(C2=NN(c3ccccc3)C(c3ccc(OC)c(OCc4ccccc4)c3)C2)cc1OC (stereo not given) | 94.1% | 92.4% | 104% | 91.7% | 125% | 110% | 76.7% | 101% | 106% | 97% | 104% | 107% | 96.3% | 110% | 89.8% | 93.4% | 84.1% | 106% | 97.7% | 103%
COc1ccc(CCC2c3c(cc4c(c3OC)OCO4)CCN2C)cc1 (stereo not given) | -62.7% (active) | -17.3% (active) | -18.6% (active) | -21.9% (active) | -14.7% (active) | -16.5% (active) | 0.732% (active) | 13.2% | 4.55% (active) | -4.81% (active) | -18.2% (active) | -28.5% (active) | -41.7% (active) | -16.5% (active) | 9.34% (active) | -37.6% (active) | -52.4% (active) | -21.2% (active) | 11% | -54.5% (active)
C=C1CCC2C3(C)COC(c4ccccc4)OC3CCC2(C)C1CC(Sc1ccccc1)C1=CCOC1=O (stereo not given) | 59.4% | 69.3% | 25.7% | 45.5% | 106% | 65.1% | 78.4% | 140% | -1.92% (active) | -14.3% (active) | 8.04% (active) | 3.18% (active) | 12.9% | 58.5% | 50.4% | 120% | 58% | 44% | 94.1% | -22.7% (active)
Nc1nc(-c2ccccc2)c(N=Nc2ccc(Cl)cc2[N+](=O)[O-])s1 | 90.4% | 76.8% | 96% | 65.2% | 169% | 101% | 82.5% | 92% | 101% | 100% | 99.7% | 94.2% | 91.3% | 101% | 97.2% | 96.5% | 80.5% | 108% | 79.6% | 101%
C/C(=N\N=C1/C(=O)Nc2ccc(Cl)cc21)c1ccc2c(c1)Nc1ccccc1S2 | -13.6% (active) | 12.6% | -16.2% (active) | 18.2% | 22.4% | -3.77% (active) | 6.63% (active) | 23.7% | 9.58% (active) | -1.18% (active) | 11.4% | 10.8% | -15.6% (active) | 15.8% | 15.7% | 50.4% | -8.9% (active) | -66.9% (active) | 9.82% (active) | -28.3% (active)
C=C1CC[C@@H]2[C@]3(C)COC(c4cn[nH]c4-c4ccc(F)cc4)O[C@@H]3CC[C@@]2(C)[C@@H]1C/C=C1/C(=O)OCC1O (stereo not given in full) | -39% (active) | -6.56% (active) | -51.4% (active) | -80.4% (active) | -19.1% (active) | -80.3% (active) | 1.51% (active) | 146% | -3.97% (active) | 1.15% (active) | 9.73% (active) | 0.899% (active) | 1.2% (active) | -42.2% (active) | 32.9% | 46.6% | -31.1% (active) | -68.6% (active) | 44.8% | -45.6% (active)
Clc1cccc(N/N=C/c2c[nH]c3ccc(Br)cc23)n1 | 27.4% | 33.9% | -1.39% (active) | 7.66% (active) | 63.9% | 10.6% | 11.7% | 79.9% | -14.8% (active) | -20.1% (active) | -14% (active) | 1.81% (active) | 42% | 14% | 61% | 25.3% | -33.2% (active) | 18.6% | 32.9% | 2.49% (active)
